“And” between values parts separate entries of the source, which are not always exact repeats. Equal entries are not always repeated. The source made the active and inactive calls.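 Rule for the calls, unless noted: active = inhibition at or above 50% relative to wild type and mutant plate controls; inactive = inhibition below 50%.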
Legend:
[1] = inhibitors of TNFa-induced NFkB p65 translocation, primary screen, imaging, HUVEC, MLSMR starter and 10KST1 sets (AID 438;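 active = inhibition above 20% together with a positive visual image hit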;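 note: compound added about 3h40 before a 20 min TNFalpha stimulation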;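 for inhibition: signal is the nuclear over cytoplasmic p65 intensity ratio per well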); details: HUVEC TNFa-induced p65 nuclear translocation; cell count: measured here: nuclei count (cytotoxicity indicator), at 2.08 µM; inhibition: at 2 µM, stronger effect = higher value, 0% TNFa-plus-vehicle, 100% no-TNFa wells
[2] = inhibitors of mutant huntingtin aggregation, primary screen, imaging, exon1htt(103Q)mCFP cells, high-content imaging (AID 483;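 active = visual image review flags a hit and inhibition of aggregation exceeds 20%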;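 note: compound exposure lasted 3 days before fixation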;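 for nuclei count: percent of the per-plate median nuclei count of sample wells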); details: exon1htt(103Q)mCFP cell line, aggregate imaging, at 2 µM; inhibition of aggregation: stronger effect = higher value; nuclei count: measured here: cell count, toxicity
[3] = inhibitors of E-selectin induction by TNFa, primary screen, imaging, HUVEC, immunofluorescence, MLSMR starter and 10KST1 sets (AID 487;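 active = visually confirmed hit in the image check and inhibition above 20%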;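 for inhibition: signal is fraction of cell area covered by stained E-selectin grains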;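 for nuclei count: 100% = median nuclei count of all wells on the same plate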); details: HUVEC TNFalpha-induced E-selectin immunofluorescence imaging, at 2 µM; inhibition: stronger effect = higher value; nuclei count: measured here: cell number, toxicity
[4] = DUSP6 inhibitors restoring Erk phosphorylation by chemical complementation, primary imaging in DUSP6-transfected HeLa (AID 609;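 active = compounds giving at least 50% inhibition in the cell-based MKP-3 phosphatase rescue imaging test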;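 for inhibition: phospho-Erk level distribution per well compared with pooled transfected vehicle control wells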); details: HeLa MKP-3 transfected, phospho-Erk imaging KS statistic, at 10 µM, cells stimulated with TPA for 15 min
[5] = molecular target: Dual specificity protein phosphatase 6 (Homo sapiens) (UniProt Q16828); assay: as above; details: HeLa MKP-3 transfected, phospho-Erk imaging KS statistic; at 10 µM; stronger effect = higher value; cells stimulated with TPA for 15 min
Dual specificity protein phosphatase 6 (Homo sapiens), sequence (Q16828 whole entry, looked up): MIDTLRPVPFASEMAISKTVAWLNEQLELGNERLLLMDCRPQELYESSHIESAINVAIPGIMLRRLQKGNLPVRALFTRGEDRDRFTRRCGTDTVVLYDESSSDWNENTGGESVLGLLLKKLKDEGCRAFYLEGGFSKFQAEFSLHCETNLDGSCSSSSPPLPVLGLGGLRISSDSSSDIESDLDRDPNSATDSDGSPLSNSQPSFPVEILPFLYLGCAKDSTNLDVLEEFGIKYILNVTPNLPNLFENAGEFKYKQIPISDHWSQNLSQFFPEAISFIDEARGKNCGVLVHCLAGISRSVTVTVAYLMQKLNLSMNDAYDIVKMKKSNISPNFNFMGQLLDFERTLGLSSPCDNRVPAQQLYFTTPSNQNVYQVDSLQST

[6] = molecular target: Voltage-gated potassium channel subunit beta-2 (Rattus norvegicus) (UniProt P62483); assay: KvBeta enzyme negative modulators, primary screen, biochemical, NADPH fluorescence (AID 622;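 active = fluorescence slope higher than the sample average by over 3 SD, cut at about -0.22 in these data, passing the limit was not always enough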;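 note: slope of raw intensity against log time taken from 70 to 1610 s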); details: recombinant KvBeta, 4-cyanobenzaldehyde reduction, at 10 µM, stronger effect = higher value
Voltage-gated potassium channel subunit beta-2 (Rattus norvegicus), sequence (P62483 whole entry, looked up): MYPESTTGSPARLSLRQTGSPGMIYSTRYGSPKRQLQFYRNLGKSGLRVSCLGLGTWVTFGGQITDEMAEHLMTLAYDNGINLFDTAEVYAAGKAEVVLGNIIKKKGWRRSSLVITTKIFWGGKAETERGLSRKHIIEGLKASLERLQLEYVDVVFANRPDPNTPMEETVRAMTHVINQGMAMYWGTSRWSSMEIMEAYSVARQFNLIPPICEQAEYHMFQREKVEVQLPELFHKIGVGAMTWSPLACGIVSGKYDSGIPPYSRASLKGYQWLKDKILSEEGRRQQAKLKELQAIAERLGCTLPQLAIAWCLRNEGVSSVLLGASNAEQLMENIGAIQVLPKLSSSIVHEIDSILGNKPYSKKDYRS

[7] = molecular target: Voltage-gated potassium channel subunit beta-2 (Rattus norvegicus) (UniProt P62483); assay: KvBeta positive modulators, primary screen, biochemical, NADPH fluorescence (AID 623;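 active = NADPH fluorescence slope more negative than the mean of all samples by about 3 SD, 99.7% confidence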;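 note: fluorescence intensity change per second fitted from 20 to 320 s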); details: Recombinant KvBeta, NADPH fluorescence decrease slope, 10 min; at 10 µM; stronger effect = lower value
[8] = molecular target: Alpha-2C adrenergic receptor (Homo sapiens) (UniProt P18825); assay: modulators of alpha2C/GIRK thallium flux, primary screen, cell-based, HEK293 alpha2C/GIRK1/2 (AID 624;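 active = fluorescence slope after compound addition differing from the mean of all screened samples at 99.7% confidence, in either direction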;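 note: slope of fluorescence ratio to pre-addition baseline per second over 15 to 24 s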); details: thallium flux BTC fluorescence, at 10 µM, actives lie on both sides
Alpha-2C adrenergic receptor (Homo sapiens), sequence (P18825 whole entry, looked up): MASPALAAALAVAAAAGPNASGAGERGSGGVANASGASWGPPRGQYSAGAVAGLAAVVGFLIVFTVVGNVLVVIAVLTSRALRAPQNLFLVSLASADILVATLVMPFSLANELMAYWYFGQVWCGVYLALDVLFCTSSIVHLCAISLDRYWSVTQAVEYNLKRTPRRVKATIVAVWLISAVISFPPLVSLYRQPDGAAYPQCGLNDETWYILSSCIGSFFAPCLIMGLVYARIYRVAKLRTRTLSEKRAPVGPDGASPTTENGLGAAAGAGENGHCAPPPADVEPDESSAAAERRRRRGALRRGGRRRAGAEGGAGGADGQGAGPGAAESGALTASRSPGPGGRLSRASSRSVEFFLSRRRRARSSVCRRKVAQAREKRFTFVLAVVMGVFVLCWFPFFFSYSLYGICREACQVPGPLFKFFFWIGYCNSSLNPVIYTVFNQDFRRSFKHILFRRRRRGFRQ

[9] = inhibitors of larval lipid processing in zebrafish, primary screen, whole organism, PED6 fluorescence, gall bladder and intestine (AID 686;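 active = a full or partial loss of lipid-probe fluorescence in the fish gall bladder, intestine or both, judged by eye; inactive = no fluorescence loss, or compound toxic to the fish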;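 note: larvae 5 to 7 days old with five fish per well; signal comes from phospholipase A2 cleavage of quenched PED6 carried via bile; overnight exposure to compound and PED6 before scoring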); details: Zebrafish larvae PED6 lipid processing, fluorescence scoring; screened at 20 µM (by protocol)
[10] = inhibitors of Chlamydomonas gravitaxis, primary screen, whole organism, Chlamydomonas reinhardtii, WT vs cilia-less mutant, absorbance, 96-well (AID 463189); details: OD600 absorbance, 2 days, at 10 µM, stronger effect = higher value;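 note: 0% = wild type cc124 cells in DMSO and 100% = ciliumless bld1 mutant cells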
[11] = inhibitors of Sendai virus-induced IRF3 signaling, primary screen, TLR/RLR signaling modifier project, cell-based, Sendai virus stimulus, luciferase, 10K MLSCN set (AID 602276;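 active = inhibition at or above 50% at 10 µM; inactive = inhibition below 50%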;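 note: firefly luciferase from ISG56 promoter only with Renilla not read in this screen; 0% = Sendai virus plus DMSO and 100% = medium plus DMSO without virus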); details: HEK293 RL24 IRF3 luciferase reporter, at 10 µM, stronger effect = higher value
[12] = inhibitors of poly I:C-induced TLR3 signaling, primary screen, cell-based, poly I:C stimulus, luciferase, 10K MLSCN set (AID 602277;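 active = inhibition of the reporter signal at or above 50%; inactive = inhibition below 50%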); details: HEK293-TLR3 RL24 IRF3 luciferase reporter, at 10 µM, stronger effect = higher value
[13] = molecular target: Muscarinic acetylcholine receptor M4 (Homo sapiens) (UniProt P08173); assay: compounds altering M4/GIRK thallium flux, either direction, primary screen, M4 allosteric agonist project, cell-based, HEK293 M4/GIRK, BTC-AM (AID 625;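 active = fluorescence slope after compound addition differing from the mean of all tested samples at 99.7% confidence, mostly higher but some lower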;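 note: thallium influx through GIRK channels coupled to M4 in HEK293 cells with BTC-AM dye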); details: at 10 µM, actives lie on both sides
Muscarinic acetylcholine receptor M4 (Homo sapiens), sequence (P08173 whole entry, looked up): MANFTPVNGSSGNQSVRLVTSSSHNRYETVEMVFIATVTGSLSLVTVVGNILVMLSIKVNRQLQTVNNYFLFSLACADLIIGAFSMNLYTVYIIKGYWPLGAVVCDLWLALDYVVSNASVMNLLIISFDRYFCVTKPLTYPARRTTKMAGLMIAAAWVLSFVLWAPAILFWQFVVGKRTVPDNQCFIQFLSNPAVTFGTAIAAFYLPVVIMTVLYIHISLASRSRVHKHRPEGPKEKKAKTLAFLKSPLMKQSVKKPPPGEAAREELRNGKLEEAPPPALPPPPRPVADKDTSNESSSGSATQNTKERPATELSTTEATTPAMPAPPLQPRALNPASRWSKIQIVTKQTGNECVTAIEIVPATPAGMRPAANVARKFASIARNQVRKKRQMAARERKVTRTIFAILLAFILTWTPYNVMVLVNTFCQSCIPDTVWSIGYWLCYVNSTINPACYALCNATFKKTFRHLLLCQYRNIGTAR

[14] = measured here: cell density z-score
[15] = measured here: nuclear c-Myc green intensity z-score
[16] = measured here: nuclear pErk red intensity z-score, stronger effect = higher value

Structure (SMILES) | cell count [1] | inhibition [1] | inhibition of aggregation [2] | nuclei count [2] | inhibition [3] | nuclei count [3] | z-score [4, 14] | z-score [4, 15] | z-score [4, 16] | inhibition [5] | fluorescence slope [6] | NADPH fluorescence slope [7] | slope [8] | outcome [9] | inhibition [10] | inhibition [11] | inhibition [12] | fluorescence slope [13]
CCSC(SCC)[C@H](O)[C@@H](O)[C@H](O)[C@H](O)CO | 619 | -2.2% (inactive) | -0.2% (inactive) | 107% | -75.4% (inactive) | 116% | -0.857 | -0.361 | -0.437 | -4.44% (inactive) | -0.451 (inactive) | 1.5e-05 (inactive) | 0.00559 (inactive) | inactive | -8.68% (inactive) | 10.6% (inactive) | 28.3% (inactive) | 
O=C(CCCN1CC=C(n2c(=O)[nH]c3ccccc32)CC1)c1ccc(F)cc1 | 658 | -2.1% (inactive) | -8.1% (inactive) | 105% | -156% (inactive) | 128% | -0.186 | 0.167 | 0.602 | 19.2% (inactive) | -0.516 (inactive) | -7.4e-05 (inactive) | 0.00484 (inactive) | inactive | 5.84% (inactive) | -12.2% (inactive) | -37.3% (inactive) | 
CC1=C(c2ccc(Cl)cc2)[N+](=O)C(C)(C)N1[O-] | 523 | -5.6% (inactive) | 8.9% (inactive) | 94.8% | -69.5% (inactive) | 124% | 0.834 | -1.84 | 0.735 | 6.04% (inactive) | -0.408 (inactive) | -7.3e-06 (inactive) | 0.00633 (inactive) | inactive | 21.6% (inactive) | -0.683% (inactive) | 15.7% (inactive) | 
C[C@]12CC[C@@H]3c4ccc(O)cc4C(=O)C[C@H]3[C@@H]1CC[C@@H]2O | 575 | -1.5% (inactive) | 12.4% (inactive) | 79.9% | -48.8% (inactive) | 123% | 0.0524 | 0.457 | 1.93 | 10.2% (inactive) | -0.47 (inactive) | -7.3e-05 (inactive) | 0.00515 (inactive) | inactive | -6.24% (inactive) | -0.554% (inactive) | 18.4% (inactive) | 
COc1ccc2c(c1OC)C(=O)O[C@@H]2[C@H]1c2c(cc3c(c2OC)OCO3)CCN1C | 567 | 1.8% (inactive) | 0.2% (inactive) | 97.2% | -22.4% (inactive) | 112% | 0.15 | -0.163 | -0.0552 | 23.4% (inactive) | -0.46 (inactive) | -6.4e-05 (inactive) | 0.00541 (inactive) | inactive | -5.91% (inactive) and 3.65% (inactive) | 0.328% (inactive) | 32.2% (inactive) | 
O=C(OCC#CCSc1nnc(-c2ccccc2)o1)c1cccs1 | 281 | -2.4% (inactive) | 8.9% (inactive) | 95.4% | -178% (inactive) | 132% | -0.348 | 0.84 | 0.574 | 3.66% (inactive) | -0.396 (inactive) | -4e-05 (inactive) | 0.00513 (inactive) | inactive | -3.45% (inactive) | -0.522% (inactive) | 1.31% (inactive) | 
N#C/C(C(=O)NCc1ccco1)=C1/SC(Cc2ccc(F)cc2)C(=O)N1c1ccccc1 (configuration not stated) | 598 | 4.7% (inactive) | -63.4% (inactive) | 75.6% | -13.2% (inactive) | 108% | 0.348 | 0.139 | 0.51 | -2.09% (inactive) | -0.437 (inactive) | -2.8e-05 (inactive) |  | inactive; toxic | -7.54% (inactive) | 11.5% (inactive) | 20.4% (inactive) | 0.00419 (inactive)
Oc1c(I)cc(I)c2cccnc12 | 615 | -0.5% (inactive) | -10.9% (inactive) | 110% | -79.9% (inactive) | 121% | -0.0594 | -1.99 | 1.27 | -11.9% (inactive) | -0.436 (inactive) | 7.6e-06 (inactive) | 0.00528 (inactive) | inactive | 2.25% (inactive) | 12.4% (inactive) | 30.5% (inactive) | 
CCNC(=O)N(C)c1nncnc1C(=O)NC | 435 | -12.6% (inactive) | 6.9% (inactive) | 105% | -11.1% (inactive) | 105% | 0.426 | 0.386 | 0.174 | 2.92% (inactive) | -0.505 (inactive) | -4.4e-05 (inactive) | 0.00736 (inactive) | inactive | 35.2% (inactive) | 18.1% (inactive) | 22.2% (inactive) | 
CC1(C)CC(=O)C=C(NCc2ccncc2)C1 | 623 | -5.3% (inactive) | -13.1% (inactive) | 100% | -98.8% (inactive) | 122% | 1.78 | -0.484 | -1.6 | 13.9% (inactive) | -0.497 (inactive) | -3.5e-05 (inactive) | 0.00534 (inactive) | inactive | -8.68% (inactive) | -0.503% (inactive) | 44.9% (inactive) | 
Cc1nc(/N=C(\N)Nc2ccccc2)nc2ccccc12 | 304 | 2.5% (inactive) | -14% (inactive) | 103% | -112% (inactive) | 110% | 0.361 | 0.688 | 0.354 | -0.624% (inactive) | -0.38 (inactive) | 2.3e-05 (inactive) | 0.0057 (inactive) | inactive | 7.3% (inactive) | -6.34% (inactive) | -21.7% (inactive) | 
COc1cccc(N2C(=O)C(O)=C(C(C)=O)C2c2ccc(OC)c(OC)c2)c1 (configuration not stated) | 652 | -3.8% (inactive) | 14% (inactive) | 104% | 34% (inactive) | 106% | -1.18 | -0.212 | 0.653 | 2.46% (inactive) | -0.453 (inactive) | -6.1e-06 (inactive) |  | inactive | -2.64% (inactive) | 5.42% (inactive) | -0.11% (inactive) | 0.00642 (inactive)
CCn1nc(NC(=O)c2cccnc2)c2cc3ccccc3nc21 | 522 | -0.4% (inactive) | -3.3% (inactive) | 104% | -29.4% (inactive) | 133% | 0.0666 | 1.36 | -0.336 | -6.48% (inactive) | -0.423 (inactive) | -3.9e-05 (inactive) |  | inactive | 3.52% (inactive) | 10.7% (inactive) | -6.02% (inactive) | 0.00509 (inactive)
Cc1cc(O)c(C(C)C)cc1N=C1CSC(=O)N1 | 428 | -5.3% (inactive) | 10.4% (inactive) | 60.9% | -9% (inactive) | 98.6% | 0.698 | -0.53 | 0.0977 | 12.8% (inactive) | -0.483 (inactive) | -5.3e-05 (inactive) |  | inactive | -20% (inactive) | 13% (inactive) | 19.6% (inactive) | 0.00491 (inactive)
COC(=O)C(NC(C)=O)(Nc1nc2ccc(S(C)(=O)=O)cc2s1)C(F)(F)F (configuration not stated) | 473 | -7.9% (inactive) | 3.4% (inactive) | 102% | -30.1% (inactive) | 97.4% | -0.876 | 0.631 | 0.313 | 7.42% (inactive) | -0.51 (inactive) | -1e-05 (inactive) |  | inactive | -13% (inactive) | -0.421% (inactive) | 13.8% (inactive) | 0.00507 (inactive)
Clc1ccc(-n2ncc3c(NCCCn4ccnc4)ncnc32)cc1 | 618 | -10.7% (inactive) | -16.9% (inactive) | 105% | -41.4% (inactive) | 129% | -0.368 | 0.856 | 1.02 | 1.42% (inactive) | -0.386 (inactive) | -5.7e-05 (inactive) |  | inactive | -3.19% (inactive) | -0.733% (inactive) | -33.8% (inactive) | 0.00622 (inactive)
O=S(=O)(c1ccc2ccccc2c1)N(CC(O)CN1CCOCC1)c1ccccc1 (configuration not stated) | 576 | -8.7% (inactive) | -10.4% (inactive) | 113% | -7.5% (inactive) | 105% | 0.984 | 1.41 | -0.234 | 1.42% (inactive) | -0.344 (inactive) | -3.3e-05 (inactive) |  | inactive | 143% (active) | 20.7% (inactive) | 14.9% (inactive) | 0.00503 (inactive)
Cn1c(=O)[nH]c(=O)c2c1nc(N(CCO)Cc1ccccc1)n2Cc1ccccc1Cl | 650 | 4.6% (inactive) | -19.3% (inactive) | 139% | -37.5% (inactive) | 109% | 1.19 | -1.16 | -0.515 | 1.63% (inactive) | -0.438 (inactive) | -6.1e-05 (inactive) |  | inactive | 31.2% (inactive) | 16.5% (inactive) | 28.7% (inactive) | 0.00652 (inactive)
Cc1ccc(/C=N/n2nnnc2N)o1 | 674 | -1.3% (inactive) | 3.9% (inactive) | 132% | -8.1% (inactive) | 133% | 0.152 | -0.504 | 0.0866 | 1.04% (inactive) | -0.487 (inactive) | -2.1e-05 (inactive) |  | inactive | 5.51% (inactive) | -2.49% (inactive) | 3.55% (inactive) | 0.00641 (inactive)
CCC(NC(=O)Nc1cc(OC)c(OC)c(OC)c1)(C(F)(F)F)C(F)(F)F | 545 | 3.4% (inactive) | 15.8% (inactive) | 97.5% | -82.9% (inactive) | 141% | -0.0203 | 1.89 | 0.038 | 1.9e-07% (inactive) | -0.48 (inactive) | -4e-05 (inactive) |  | inactive | 8.7% (inactive) | 20% (inactive) | 24.9% (inactive) | 0.00495 (inactive)
Cc1cc(C)n(C(=O)CNC(=O)C2COc3ccccc3O2)n1 (configuration not stated) | 659 | -7.8% (inactive) | -13.6% (inactive) | 105% | -92.7% (inactive) | 124% | 0.273 | -1.59 | 0.636 | 3.66% (inactive) | -0.393 (inactive) | -4.6e-05 (inactive) |  | inactive | 15.9% (inactive) | 15.9% (inactive) | 20.1% (inactive) | 0.00449 (inactive)

From PubChem BioAssay
